The values that follow come from PubChem BioAssay AID504577 (NMMLSC, 2011).

The campaign covered roughly 350,000 compounds. About 1,300 (0.37%) were called active. What follows is part of a selection rich in actives, with near analogues and random picks from the rest. A number with no mark means an inactive call. Cut-off read from the data, not from the text of the source: active = response mostly above about 7.3% (no sharp cut-off); inactive = mostly below about 5.4%.

This experiment is described as follows: yeast vacuolar ATPase proton transport modulators – pHLuorin cytosolic pH fluorescence, primary screen (AID 504577). Note: actives read high. As to conditions: S. cerevisiae, at 10 µM, stronger effect = higher value.
Turning to `COc1ccc(C(CNC(=O)c2ccc(OCc3cscn3)cc2)N2CCCC2)cc1` (stereo not given), the response is 2.42%. In the case of `CCC(C)[C@H](NC(=O)N1CCn2c1nc1ccccc12)C(=O)NCc1ccc(OC)cc1` (stereo not given in full) it was 4.62%.

Regarding `CN1CCN(S(=O)(=O)c2cccc(C(=O)Nc3cccc(S(N)(=O)=O)c3)c2)CC1`, the response was 0.8%. In the case of `Cc1cc(C(=O)Nc2nnc(C3CC3)s2)c(C)s1` it was 3.66%; in that of `COc1ccc(N2C(=O)C(CC(=O)Nc3ccc(F)cc3)N(CCc3cccs3)C2=O)cc1` (stereo not given), -0.54%; in that of `COC(=O)c1cc(Oc2ccc(S(=O)(=O)N3CCOCC3)cc2[N+](=O)[O-])cc(C(=O)OC)c1`, 13.9% (active). In the case of `CN(CC(=O)N1CCN(c2ccccc2)CC1)S(=O)(=O)c1cccs1` it was -1.07%; in that of `CC(C)CCN1C(=O)c2ccc(C(=O)Nc3cccc(S(N)(=O)=O)c3)cc2C1=O`, 14.3% (active). In the case of `O=C(Nc1ccc(N2CCOCC2)cc1)c1ccc(-c2ccccc2[N+](=O)[O-])o1` it was -1.06%. As to `CCCc1nnc(NC(=O)c2cc(OC)cc(OC)c2)s1`, the response is 12.9% (active). To `O=C(Nc1ccncc1)c1cc(-c2ccccn2)nc2ccc(Br)cc12` belongs 0.9%; to `CC1=C/C(=N\OS(=O)(=O)c2ccccc2)C=CC1=O`, 32.8% (active); to `CCCn1c(C(C)Nc2nc(-c3ccc(C)cc3)cs2)nc2cc(Cl)c(N3CCCCC3)cc21` (stereo not given), -1.24%. To `CCCC[C@@H]1CN=C(N)N1CCCC` belongs -0.58%; to `CC(C)c1ccc(OCC(O)CN2CCN(c3ccccn3)CC2)cc1` (stereo not given), 1.79%; to `O=C(c1ccc(=O)oc1)N1CCC(C(O)(c2ccccc2)c2ccccc2)CC1`, 2.64%. To `Cc1csc(NC(=O)c2ccc(-c3ccc(Cl)cc3Cl)o2)n1` belongs -2.59%; to `CC(=O)Nc1c2c(nn1-c1ccc(C)cc1C)CS(=O)C2` (stereo not given), -4.1%. With `Cc1cc(=O)c2ccc(NC(=O)c3ccccc3)cc2[nH]1`, the response was 8.54% (active). With `CN(CC(=O)NCC(c1ccccc1)N1CCCC1)S(=O)(=O)c1ccc(Cl)cc1` (stereo not given), the response is -3.93%. To `CN(C)CCN=c1cc(-c2ccccc2)oc2ccc(Cl)cc12` belongs 1.09%; to `COc1ccc(NC(=O)CCC(=O)Nc2nnc(C3CCCCC3)s2)cc1`, -2.38%. To `O=C(CCCN1C(=O)c2ccccc2C1=O)Oc1ccc(Cl)cc1` belongs 8.16%; to `CCOC(=O)CNC(=O)CSc1nnc(COc2ccc(Cl)cc2)n1CC`, 17.5% (active); to `CN1CCNC(=O)C1CC(=O)NCCC1=CCCCC1` (stereo not given), 1.15%.
